Active and inactive are the calls of the source. The calls were made as follows: active = hit-call score of the fitted dose curve at least 0.9, where 1 is the maximum; inactive = score below 0.9.
What was measured:
[1] = biological target: Paired box protein Pax-6 (Homo sapiens) (UniProt P26367); experiment: ATG_Pax6_CIS: Attagene CIS-FACTORIAL HepG2 Assay for human Paired Box 6 (PAX6) (AID 2282956); details: HepG2 CIS-FACTORIAL PAX6 reporter transcription, RNA readout; actives raise or lower the signal
How it was run: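 Multiplexed cis-reporter HepG2 system; 24 h treatment; reporter mRNA read by RT-PCR/CE fluorescence; bidirectional fit vs DMSO.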

[2] = ATG_PXRE_CIS: Attagene CIS-FACTORIAL HepG2 Assay for human Pregnane X Receptor Element (PXRE) (AID 2282957); details: HepG2 Attagene CIS-FACTORIAL PXRE reporter, mRNA; actives raise or lower the signal
How it was run: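 HepG2 cells transiently transfected with cis-regulated multiple reporter transcription units; endogenous factor activity measured as reporter mRNA 24 h after dosing. RT-PCR, fluorescent primer extension, HpaI digestion, capillary electrophoresis; bidirectional fit versus DMSO baseline.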

[3] = ATG_RORE_CIS: Attagene CIS-FACTORIAL HepG2 Assay for human RAR-related Orphan Receptor Element (RORE) (AID 2282959); details: HepG2 Attagene cis-factorial RORE reporter, mRNA; actives raise or lower the signal
How it was run: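 Fluorescence intensity of reporter-specific cDNA fragments, separated by capillary electrophoresis, gives the signal. Source: HepG2 liver cells transiently transfected with cis-element reporters and exposed 24 h; DMSO-normalized bidirectional fit.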

[4] = ATG_Sox_CIS: Attagene CIS-FACTORIAL HepG2 Assay for human SRY-box transcription factor (SOX) (AID 2282960); details: HepG2 Attagene cis-factorial SOX reporter, mRNA; actives raise or lower the signal
How it was run: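 After 24 h of chemical treatment, transfected HepG2 reporter cells are lysed for total RNA. Transcript levels come from RT-PCR with labelled primer extension and capillary electrophoresis, analysed bidirectionally versus DMSO.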

[5] = biological target: Transcription factor Sp1 (Homo sapiens) (UniProt P08047); experiment: ATG_Sp1_CIS: Attagene CIS-FACTORIAL HepG2 Assay for human Specificity Protein 1 (Sp1) (AID 2282961); details: HepG2 Sp1 cis-reporter transcription, actives raise or lower the signal
How it was run: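 Sp1-driven reporter mRNA, read as capillary electrophoresis fluorescence after RT-PCR, in transiently transfected HepG2 cells dosed for 24 h; signal change in either direction relative to DMSO.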

[6] = ATG_SREBP_CIS: Attagene CIS-FACTORIAL HepG2 Assay for human Sterol Regulatory Element Binding (SREBP) (AID 2282962); details: HepG2 Attagene cis-factorial SREBP reporter, mRNA; actives raise or lower the signal
How it was run: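 mRNA induction of transfected cis-promoter reporters in HepG2 cells, 24 h post-dose. Detection: RT-PCR with 6-FAM-labelled products, HpaI digest, capillary electrophoresis. DMSO served as negative control and baseline.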

[7] = biological target: Signal transducer and activator of transcription 3 (Homo sapiens) (UniProt P40763); experiment: ATG_STAT3_CIS: Attagene CIS-FACTORIAL HepG2 Assay for human Signal Transducer and Activator of Transcription 3 (STAT3) (AID 2282963); details: HepG2, Attagene cis-factorial STAT3 reporter transcription; actives raise or lower the signal
How it was run: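 HepG2 cells transiently transfected with cis-element-driven multiple reporter transcription units; after 24 h chemical exposure, reporter mRNA measured by RT-PCR, 6-FAM primer-extension labelling, HpaI digestion and capillary electrophoresis. Bidirectional fitting versus DMSO baseline.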

[8] = ATG_TA_CIS: Attagene CIS-FACTORIAL HepG2 Assay for human TA Basal Promoter (AID 2282964); details: HepG2 Attagene CIS-factorial TA basal promoter reporter; actives raise or lower the signal
How it was run: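 Background internal-marker endpoint from a 52-component HepG2 cis-reporter panel. Cells treated 24 h; reporter transcripts quantified via RT-PCR and CE fluorescence against DMSO baseline.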

[9] = ATG_TCF_b_cat_CIS: Attagene CIS-FACTORIAL HepG2 Assay for human T-Cell-Factor with beta-catenin (TCF/b-cat) (AID 2282965); details: HepG2 TCF/beta-catenin cis-reporter transcription, actives raise or lower the signal
How it was run: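 In this cis-format system, transfected HepG2 cells report endogenous transcription factor activity. Readout after 24 h exposure is reporter transcript abundance from RT-PCR and capillary electrophoresis, analysed for gain or loss of signal versus DMSO.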

[10] = ATG_PPRE_CIS: Attagene CIS-FACTORIAL HepG2 Assay for human Peroxisome Proliferator-activated Response Element (PPRE) (AID 2282958); details: HepG2 PPRE cis-element reporter, Attagene transcription factor profiling; actives raise or lower the signal
How it was run: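 Multiplexed reporter transcription units under cis-regulatory promoters were transfected into HepG2 cells to capture endogenous factor activity. A 24 h incubation preceded RNA isolation and fluorescent RT-PCR fragment analysis.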

Measured: AC50

Sequence of Transcription factor Sp1 (Homo sapiens) (P08047 whole entry, looked up): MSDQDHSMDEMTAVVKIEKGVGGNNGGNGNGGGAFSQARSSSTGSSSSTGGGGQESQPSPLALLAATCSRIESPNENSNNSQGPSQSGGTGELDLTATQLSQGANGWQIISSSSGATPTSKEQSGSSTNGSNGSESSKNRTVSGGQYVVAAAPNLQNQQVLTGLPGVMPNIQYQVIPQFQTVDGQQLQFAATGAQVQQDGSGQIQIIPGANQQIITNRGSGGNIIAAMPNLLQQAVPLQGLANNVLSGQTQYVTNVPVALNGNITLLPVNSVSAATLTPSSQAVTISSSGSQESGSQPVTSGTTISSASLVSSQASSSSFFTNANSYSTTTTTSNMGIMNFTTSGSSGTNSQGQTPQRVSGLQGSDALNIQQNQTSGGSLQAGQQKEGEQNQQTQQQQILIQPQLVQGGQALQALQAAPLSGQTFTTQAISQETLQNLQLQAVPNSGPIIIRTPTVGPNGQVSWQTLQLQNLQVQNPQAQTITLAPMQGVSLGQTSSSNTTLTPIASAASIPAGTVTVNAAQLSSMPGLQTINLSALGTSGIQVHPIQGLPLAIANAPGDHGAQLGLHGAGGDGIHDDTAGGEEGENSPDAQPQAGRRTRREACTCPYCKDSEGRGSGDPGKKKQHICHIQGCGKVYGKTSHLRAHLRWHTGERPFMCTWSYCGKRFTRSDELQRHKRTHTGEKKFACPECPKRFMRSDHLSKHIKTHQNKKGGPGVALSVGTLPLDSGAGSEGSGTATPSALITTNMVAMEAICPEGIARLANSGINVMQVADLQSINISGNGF
Sequence of Signal transducer and activator of transcription 3 (Homo sapiens) (P40763 whole entry, looked up): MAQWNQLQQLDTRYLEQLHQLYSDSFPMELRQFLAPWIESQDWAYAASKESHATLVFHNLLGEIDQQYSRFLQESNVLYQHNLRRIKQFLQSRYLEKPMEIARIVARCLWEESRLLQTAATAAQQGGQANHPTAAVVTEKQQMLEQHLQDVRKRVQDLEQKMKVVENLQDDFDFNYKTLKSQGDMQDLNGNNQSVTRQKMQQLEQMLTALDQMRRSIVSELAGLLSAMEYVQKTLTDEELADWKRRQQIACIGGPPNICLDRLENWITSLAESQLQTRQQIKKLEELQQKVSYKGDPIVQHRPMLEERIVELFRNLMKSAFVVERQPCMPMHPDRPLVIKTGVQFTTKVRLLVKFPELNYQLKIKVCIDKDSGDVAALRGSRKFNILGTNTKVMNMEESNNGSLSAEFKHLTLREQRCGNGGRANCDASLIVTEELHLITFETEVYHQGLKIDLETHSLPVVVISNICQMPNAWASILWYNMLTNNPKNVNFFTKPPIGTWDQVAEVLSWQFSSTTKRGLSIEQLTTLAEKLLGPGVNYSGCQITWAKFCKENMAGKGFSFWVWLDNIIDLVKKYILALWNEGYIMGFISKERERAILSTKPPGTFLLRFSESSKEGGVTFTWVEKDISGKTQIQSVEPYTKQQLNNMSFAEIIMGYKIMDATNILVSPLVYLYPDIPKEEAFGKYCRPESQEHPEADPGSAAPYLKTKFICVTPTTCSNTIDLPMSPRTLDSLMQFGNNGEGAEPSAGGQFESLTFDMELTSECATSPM
Sequence of Paired box protein Pax-6 (Homo sapiens) (P26367 whole entry, looked up): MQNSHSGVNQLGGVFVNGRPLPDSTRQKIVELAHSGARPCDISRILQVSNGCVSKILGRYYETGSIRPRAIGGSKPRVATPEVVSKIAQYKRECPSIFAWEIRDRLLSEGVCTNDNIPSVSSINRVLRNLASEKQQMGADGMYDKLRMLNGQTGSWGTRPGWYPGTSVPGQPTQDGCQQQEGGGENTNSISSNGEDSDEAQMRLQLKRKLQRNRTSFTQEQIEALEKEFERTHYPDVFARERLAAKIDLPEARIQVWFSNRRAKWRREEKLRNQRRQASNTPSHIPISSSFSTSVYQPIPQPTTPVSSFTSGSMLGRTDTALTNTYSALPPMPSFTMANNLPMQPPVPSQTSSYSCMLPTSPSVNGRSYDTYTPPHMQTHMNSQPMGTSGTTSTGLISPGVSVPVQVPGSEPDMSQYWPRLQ

CCCCC/C=C/C=C/C=O
active: [1] 100 µM | [2] 26.6 µM
inactive: [3] | [4] | [5] | [6] | [7] | [8] | [9]

CN1Cc2c(N)cccc2C(c2ccccc2)C1 (configuration not stated)
inactive: [1] | [10] | [4] | [6] | [7] | [8] | [9]
active: [2] 6.9 µM

CN(CCOc1ccc(CC2SC(=O)NC2=O)cc1)c1ccccn1 (configuration not stated)
active: [2] 6.08 µM | [3] 9.64 µM | [6] 5.58 µM
inactive: [1] | [4] | [5] | [7] | [8] | [9]

CC1=CCC2C(C1)C2(C)C (configuration not stated)
inactive: [1] | [3] | [4] | [5] | [6] | [7] | [8] | [9]
active: [2] 6.95 µM

Clc1ccc(Cl)c(Cl)c1Cl
inactive: [1] | [2] | [3] | [4] | [5] | [6] | [7] | [8] | [9]

O=C(O)c1cn(-c2ccc(F)cc2)c2cc(N3CCNCC3)c(F)cc2c1=O
inactive: [1] | [2] | [3] | [4] | [5] | [6] | [7] | [8] | [9]

C=CCOC(=O)CCC1CCCCC1
inactive: [1] | [2] | [10] | [4] | [5] | [6] | [7] | [8] | [9]

OC1C(O)C(O)C(O)C(O)C1O (configuration not stated)
inactive: [1] | [2] | [10] | [4] | [5] | [6] | [7] | [8] | [9]

Fc1c(F)c(F)c(Br)c(F)c1F
active: [2] 46.5 µM
inactive: [1] | [10] | [4] | [5] | [6] | [7] | [8] | [9]

COCCCOc1ccnc(CS(=O)c2nc3ccccc3[nH]2)c1C (configuration not stated)
inactive: [1] | [3] | [4] | [5] | [6] | [7] | [8] | [9]
active: [2] 6.74 µM

CCCCCCCCCCN
inactive: [1] | [2] | [3] | [4] | [5] | [6] | [7] | [8] | [9]

C=C(C)C(=O)Nc1ccc(Cl)c(Cl)c1
active: [2] 10.2 µM | [3] 27.2 µM
inactive: [1] | [4] | [5] | [6] | [7] | [8] | [9]

c1ccc(CCCc2ccccn2)cc1
active: [2] 100 µM
inactive: [1] | [3] | [4] | [5] | [6] | [7] | [8] | [9]

OCC(CO)(CO)COCC(CO)(CO)CO
inactive: [1] | [2] | [3] | [4] | [5] | [6] | [7] | [8] | [9]

O=C1c2ccccc2C(=O)N1SC1CCCCC1
inactive: [1] | [3] | [4] | [6] | [8] | [9]
active: [2] 148 µM | [5] 59.1 µM | [7] 145 µM

CC(C)C1CCC(O)CC1 (configuration not stated)
inactive: [1] | [2] | [3] | [4] | [5] | [6] | [7] | [8] | [9]

CC(C)(C)C(=O)c1ccccc1
inactive: [1] | [3] | [4] | [5] | [6] | [7] | [8] | [9]
active: [2] 53 µM

From PubChem BioAssay (EPA / NIEHS)
